{
  "source": "PubChem BioAssay (EPA / NIEHS)",
  "note": "Activity calls are given as the source filed them. The calls were made as follows: active = hit-call score of the fitted dose curve at least 0.9, where 1 is the maximum; inactive = score below 0.9.",
  "data": [
    {"test": "Tanguay_ZF_120hpf_EDEM: Oregon State University Tanguay Lab 120 Hour Post-fertilization zebrafish Assay for Edema Malformation (AID 2284400)", "description": "Tanguay_ZF_120hpf is a whole embryo, multiplexed endpoint assay using zebrafish larvae exposed for 120 hours post fertilization on a 96-well plate.Tanguay_ZF_120hpf_EDEM is one of one assay component(s) measured or calculated from the Tanguay_ZF_120hpf assay. It is designed to make measurements of zebrafish development as detected with brightfield microscopy of developing zebrafish embryos.Data from the assay component Tanguay_ZF_120hpf_EDEM was analyzed into 1 assay endpoints. This assay endpoint, Tanguay_ZF_120hpf_EDEM, was analyzed in the positive analysis fitting direction relative to DMSO as the negative control and baseline of activity. Using a type of morphology reporter, gain-of-signal activity can be used to understand changes in developmentals as they relate to the whole embryo. To generalize the intended target to other relatable targets, this assay endpoint is annotated to the zebrafish development intended target family, where the subfamily is embryonic edema.\nZebrafish husbandry: Tropical 5D wild-type adult zebrafish were housed in at an approximate density of 1000 per 100 gallon tank at the Sinnhuber Aquatic Research Laboratory, Oregon State University, Corvallis, OR. Each tank was kept at standard laboratory conditions of 28C on a 14-h light/10-h dark photoperiod in fish water consisting of reverse osmosis water supplemented with a commercially available salt (Instant Ocean). Spawning funnels were placed into the tanks the night prior, and embryos were collected and staged. To increase bioavailability, the chorion was enzymatically removed using pronase (63.6mg/ml, >/= 3.5U/mg, Sigma-Aldrich: P5147) at 4 hours post fertilization (hpf) using a custom automated dechorionator.Chemical exposures: Six hpf dechorionated embryos were placed 1 embryo per well in a 96-well plate prefilled with 90 ul of EM using automated embryo placement systems (AEPS). Ten microliters of each row of dilution plate 2 was added to 2 exposure plates. The final DMSO concentration used was 0.64% (vol/vol). Thirty-two embryos were also exposed to 5uM trimethyltin chloride (positive control). Plates were sealed to prevent evaporation and foil covered to reduce light exposure and kept in a 28C incubator. Embryos were statically exposed until 120 hpf. At 24 hpf, embryos were assessed for photomotor response using a custom photomotor response analysis tool (PRAT) and for developmental toxicity endpoints (MO24: mortality at 24 hpf, DP: developmental progression, SM: spontaneous movement, and NC: notochord distortion). At 120 hpf, locomotor activity was measured using Viewpoint Zebralab and assessed for 13 endpoints. Zebrafish acquisition and analysis program (ZAAP), a custom program designed to inventory, acquire, and manage zebrafish data, was used to collect developmental endpoints as either present or absent (i.e., binary responses were recorded). If mortality occurred for an embryo (at either 24 or 120 hpf), the non-mortality endpoints were not measured.", "values": [
      {"smiles": "O=C(O)C=CC(F)(C(F)(F)F)C(F)(F)F", "outcome": "inactive"},
      {"smiles": "CC(O)C(F)(F)C(F)(F)F", "note": "(centres undefined)", "outcome": "inactive"},
      {"smiles": "C=CC(=O)OCC(F)(F)C(F)F", "outcome": "inactive"},
      {"smiles": "O=C(O)C(F)(F)C(F)(F)C(=O)O", "outcome": "inactive"},
      {"smiles": "FC(F)(F)C(F)(C(F)(F)F)C(F)(F)C(F)(F)CC1CO1", "note": "(centres undefined)", "outcome": "inactive"},
      {"smiles": "OCC(F)(F)OC(F)(F)C(F)(F)OC(F)(F)C(F)(F)OC(F)(F)CO", "AC50": "28.9 µM (active)"},
      {"smiles": "OCC(F)(F)OC(F)(F)C(F)(F)OC(F)(F)CO", "outcome": "inactive"},
      {"smiles": "O=C(O)C(F)(OC(F)(F)C(F)(F)C(F)(F)F)C(F)(F)F", "note": "(centres undefined)", "outcome": "inactive"},
      {"smiles": "O=C(O)C(F)(F)OC(F)(F)C(F)(F)OC(F)(F)F", "outcome": "inactive"},
      {"smiles": "NC(=O)C(F)(F)C(F)(F)F", "outcome": "inactive"},
      {"smiles": "COC(=O)C(F)(F)C(F)(F)OC(F)(C(F)(F)F)C(F)(F)OC(F)=C(F)F", "note": "(centres undefined)", "outcome": "inactive"},
      {"smiles": "O=C(O)C(F)(F)OC(F)(F)C(F)(F)OC(F)(F)C(=O)O", "outcome": "inactive"},
      {"smiles": "O=S(=O)(F)C(F)(F)C(F)(F)C(F)(F)C(F)(F)C(F)(F)C(F)(F)C(F)(F)C(F)(F)F", "outcome": "inactive"},
      {"smiles": "OCC(F)(F)OC(F)(F)C(F)(F)OC(F)(F)C(F)(F)OC(F)(F)F", "outcome": "inactive"}
    ]}
  ]
}
